A short description of test [1]: inhibitors of CD8+ T cell-vesicle binding, pilot screen, LFA-1/ICAM-1 modulator project, MLPCN validation set, flow cytometry (AID 2523;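 active = response below a set limit, under 55% cells CD8-positive and vesicle-bound, and CD8 cells' 90th-percentile brightness under 279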;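 for vesicle binding response: mean PE anti-B7-1 fluorescence of CD8+ cells relative to row control; 100% = QL9-loaded vesicles with DMSO vehicle in the same plate row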). To be noted: 2C mouse CD8+ T cells, at 7 µM, stronger effect = lower value; double positive events: measured here: CD8+/vesicle+ event percentage. Background: In flow cytometry, cells or beads pass a laser one at a time.
In test [2] the target is Integrin beta-1 (Homo sapiens) + Integrin alpha-4 (Homo sapiens) (UniProt P13612+P05556). The experiment in a line: inhibition of HUTS-21 binding to VLA-4, pilot screen, VLA-4 allosteric modulator project, U937 cells, HUTS-21 mAb, flow cytometry, validation set (AID 2674;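 active = inhibition above 50%, about 3 SD of the validation set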;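 note: antibody binding induced by the VLA-4 ligand LDV present at three times its Kd; 0% = LDV ligand with antibody and no compound and 100% = antibody without LDV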). To be noted: HUTS-21 LIBS mAb binding, at 6.7 µM, stronger effect = higher value.
A short description of test [3]: superoxide lowering in aged yeast cells, pilot screen, validation compound set (AID 2706;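 active = superoxide response below 65% of plate, a cut near 3 SD across the whole screen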;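 note: yeast exposed to compound for one week at 30 degrees C before staining; 100% = mean of all compound wells on the same plate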). To be noted: S. cerevisiae aging, superoxide DHE fluorescence; at 10 µM; stronger effect = lower value.
Test [4] concerns the target Beta-adrenergic receptor kinase 1 (Homo sapiens) (UniProt P25098). The experiment in a line: GRK2 binders displacing RNA aptamer, biochemical, validation, human GRK2, bead flow cytometry (AID 488806;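 active = aptamer binding inhibition above 30%, about 3 SD of noise from non-fluorescent compounds; inactive = inhibition at or below 30%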). To be noted: bead-bound GRK2, FAM-aptamer displacement, at 10 µM, stronger effect = higher value.
Test [5] has as its target Beta-2 adrenergic receptor (Homo sapiens) (UniProt P07550). The experiment in a line: beta2AR agonists driving receptor internalization, pilot screen, cell-based, FAP fluorogen, flow cytometry, validation set (AID 504459;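 active = percent response above 42, roughly 3 SD of non-fluorescent test compounds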;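 note: agonist-driven loss of surface beta2AR via internalization measured by FAP dye flow cytometry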). To be noted: Am2.2-beta2AR cells, FAP surface receptor flow cytometry; at 10 µM; stronger effect = higher value.
For test [6], the target named is AP-2 complex subunit beta (Homo sapiens) (UniProt P63010). The experiment in a line: inhibitors of arrestin peptide binding to AP2, pilot screen, biochemical, validation set, GST-AP2 beads, flow cytometry (AID 504541;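 active = inhibition above 54%, about 3 SD of non-fluorescent compounds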;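 note: AP2 carries R879A mutation and is captured from E. coli lysate; bead-bound FITC arrestin peptide fluorescence measuring arrestin peptide binding to AP2; 0% = DMSO wells and 100% = excess unlabeled arrestin peptide control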). To be noted: FITC arrestin peptide, at 10 µM, stronger effect = higher value.
The nature of test [7]: yeast V-ATPase proton transport modulators, S. cerevisiae, pHLuorin, HTS validation (AID 504600; in the data active = response above about 15%;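 note: plate controls were DMSO for no effect and reference compound for full effect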). To be noted: S. cerevisiae pHLuorin cytosolic pH, at 10 µM, stronger effect = higher value.
For test [8], the system named is anti-desmoglein-3 scFv antibody binding to human DSG3. Kind of test: inhibitors of anti-DSG3 scFv binding to DSG3, pilot screen, biochemical, validation compound set, bead-based, flow cytometry (AID 588368;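 active = binding below the plate cutoff, the plate median minus 3 SD, with a reading above zero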;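 note: signal is the median channel fluorescence of bead-bound GFP antibody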). To be noted: Protein G beads, DSG3-Fc, scFv-GFP binding, at 10 µM, stronger effect = lower value.
Test [9] has as its system Botulinum neurotoxin type F light chain protease (Clostridium botulinum). Kind of test: Botulinum neurotoxin type F light chain protease inhibition, multiplex microsphere flow cytometry, validation set (AID 588459). To be noted: multiplex microsphere protease substrate cleavage assay, at 10 µM, stronger effect = higher value.
The target of test [10] is Botulinum neurotoxin type A (Clostridium botulinum) (UniProt P0DPI0). Kind of test: BoNT/A light chain protease inhibitors, biochemical, multiplex microsphere flow cytometry, validation set (AID 588460). To be noted: at 10 µM, stronger effect = higher value.
Test [11] concerns the target Lethal factor (Bacillus anthracis) (UniProt P15917). Kind of test: Lethal factor protease inhibitors, Bacillus anthracis, multiplex microsphere cleavage assay, validation set (AID 588461). To be noted: flow cytometry, at 10 µM, stronger effect = higher value.
The nature of test [12]: inhibitors of fungal efflux pumps CDR1, CDR2, MDR1, pilot screen, validation compound set, multiplex, phenotypic (AID 588506;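 active = efflux inhibition above 0.42, the validation set average plus 4 SD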;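 note: Nile Red retained in cells so higher fluorescence means more efflux inhibition; 0 = negative control wells and 1 = enniatin B 25 µM full block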). To be noted: S. cerevisiae pump-expressing triplex, Nile Red efflux flow cytometry; at 10 µM; stronger effect = higher value.
Test [13] deals with ATP-binding cassette sub-family B member 6 (Homo sapiens) (UniProt Q9NP58). The experiment in a line: ABCB6 transporter inhibitors, pilot screen, K562-ABCB6 cells, flow cytometry, validation set (AID 588550;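 active = inhibition above the screen-wide mean plus 3 SD, about 51%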;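 note: 0% = DMSO wells and 100% = benzethonium chloride 70 µM positive control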). To be noted: K562-ABCB6 porphyrin accumulation, 1 h, at 10 µM, stronger effect = higher value.
A short description of test [14]: promoters of myeloid differentiation in arrested cells, primary screen, cell-based, GFP/MAC1 double positive, flow cytometry, validation set (AID 588685;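 active = differentiation response of at least 50%, scaled between solvent and reference control, from cells with both markers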;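 note: compound exposure lasts four days before antibody staining and flow analysis; 0% = DMSO wells and 100% = 5 µM fulvestrant positive control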). To be noted: ER-HoxA9 marrow cells, stronger effect = higher value.
Test [15] in a line: RPL19A-GFP modulators, yeast TOR pathway, confirmation, cell-based, S. cerevisiae, flow cytometry, cherry picks, mother/daughter gates (AID 2270;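 active = GFP response below 50% of the DMSO control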). To be noted: S. cerevisiae RPL19A-GFP strain, 3 h, at 10 µM, stronger effect = lower value, 100 = same GFP as DMSO wells.
Test [16] can be described thus: LAP4-GFP expression modulators in yeast, confirmation, cell-based, cherry picks, flow cytometry, mother/daughter gates (AID 2271;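 active = GFP response above 150% of the DMSO control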;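 note: ratio of sample to DMSO plate mean so 100% equals DMSO level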). To be noted: S. cerevisiae LAP4-GFP strain, 3 h, at 10 µM, stronger effect = higher value.
A short description of test [17]: modulators of CIT2-GFP expression in yeast, confirmation, S. cerevisiae, GFP fusion, cherry picks, mother/daughter gates (AID 2274;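 active = GFP response above 150% of the DMSO level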). To be noted: S. cerevisiae CIT2-GFP strain, flow cytometry, 3 h, at 10 µM, stronger effect = higher value.
The mark [18] stands for this setting: measured here: daughter cell gate.
Where [19] appears, read: measured here: mother cell gate.
[20] abbreviates: measured here: daughter cell gate response.
[21] abbreviates: measured here: mother cell gate response.

The source made the active and inactive calls. Unless noted, the rule behind the calls is not given here.

Sequence of ATP-binding cassette sub-family B member 6 (Homo sapiens) (Q9NP58 whole entry, looked up): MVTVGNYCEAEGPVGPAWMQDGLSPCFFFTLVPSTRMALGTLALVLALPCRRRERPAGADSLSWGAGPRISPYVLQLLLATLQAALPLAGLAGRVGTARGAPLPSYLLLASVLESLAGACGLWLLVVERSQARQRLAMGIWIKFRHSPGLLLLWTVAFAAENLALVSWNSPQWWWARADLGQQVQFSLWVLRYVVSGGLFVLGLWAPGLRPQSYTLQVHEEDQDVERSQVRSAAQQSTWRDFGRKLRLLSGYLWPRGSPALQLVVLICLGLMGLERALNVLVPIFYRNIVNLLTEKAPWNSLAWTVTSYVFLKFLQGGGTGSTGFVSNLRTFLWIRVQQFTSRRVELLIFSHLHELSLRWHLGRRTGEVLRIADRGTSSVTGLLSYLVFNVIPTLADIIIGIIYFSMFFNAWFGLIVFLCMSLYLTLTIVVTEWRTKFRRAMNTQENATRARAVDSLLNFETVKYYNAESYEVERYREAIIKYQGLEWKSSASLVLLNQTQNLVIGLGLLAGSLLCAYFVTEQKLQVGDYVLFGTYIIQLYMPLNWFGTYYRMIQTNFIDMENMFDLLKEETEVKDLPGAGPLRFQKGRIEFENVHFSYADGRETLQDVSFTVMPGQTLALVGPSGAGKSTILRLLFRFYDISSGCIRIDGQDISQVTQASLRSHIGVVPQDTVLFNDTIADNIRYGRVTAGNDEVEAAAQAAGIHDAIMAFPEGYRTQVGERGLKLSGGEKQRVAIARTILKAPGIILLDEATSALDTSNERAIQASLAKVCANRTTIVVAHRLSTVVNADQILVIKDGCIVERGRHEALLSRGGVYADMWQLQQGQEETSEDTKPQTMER
Sequence of AP-2 complex subunit beta (Homo sapiens) (P63010 whole entry, looked up, one chain of several): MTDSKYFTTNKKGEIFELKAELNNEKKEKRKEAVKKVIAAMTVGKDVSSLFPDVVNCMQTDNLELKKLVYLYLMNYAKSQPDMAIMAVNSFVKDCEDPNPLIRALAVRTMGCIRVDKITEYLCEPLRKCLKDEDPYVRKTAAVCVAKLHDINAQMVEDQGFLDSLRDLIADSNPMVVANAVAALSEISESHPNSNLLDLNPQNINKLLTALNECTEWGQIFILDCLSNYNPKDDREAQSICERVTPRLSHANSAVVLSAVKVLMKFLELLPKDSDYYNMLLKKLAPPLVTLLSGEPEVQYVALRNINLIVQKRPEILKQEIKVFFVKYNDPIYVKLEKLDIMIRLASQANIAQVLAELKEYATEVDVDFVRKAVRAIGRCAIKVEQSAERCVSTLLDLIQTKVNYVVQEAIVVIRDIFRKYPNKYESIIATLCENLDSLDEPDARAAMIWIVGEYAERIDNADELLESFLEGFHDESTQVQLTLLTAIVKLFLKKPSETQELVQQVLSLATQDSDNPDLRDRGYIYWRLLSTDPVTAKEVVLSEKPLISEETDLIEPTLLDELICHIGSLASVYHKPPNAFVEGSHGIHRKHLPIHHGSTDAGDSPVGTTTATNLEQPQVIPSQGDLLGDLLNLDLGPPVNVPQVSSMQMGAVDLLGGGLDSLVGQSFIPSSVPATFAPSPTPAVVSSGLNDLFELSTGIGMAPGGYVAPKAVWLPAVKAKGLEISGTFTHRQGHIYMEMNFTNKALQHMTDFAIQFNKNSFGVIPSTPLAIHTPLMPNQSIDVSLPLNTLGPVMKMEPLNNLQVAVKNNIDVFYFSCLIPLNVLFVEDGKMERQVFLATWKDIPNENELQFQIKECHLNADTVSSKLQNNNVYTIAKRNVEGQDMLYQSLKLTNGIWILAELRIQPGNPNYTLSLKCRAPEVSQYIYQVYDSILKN
Sequence of Beta-2 adrenergic receptor (Homo sapiens) (P07550 whole entry, looked up): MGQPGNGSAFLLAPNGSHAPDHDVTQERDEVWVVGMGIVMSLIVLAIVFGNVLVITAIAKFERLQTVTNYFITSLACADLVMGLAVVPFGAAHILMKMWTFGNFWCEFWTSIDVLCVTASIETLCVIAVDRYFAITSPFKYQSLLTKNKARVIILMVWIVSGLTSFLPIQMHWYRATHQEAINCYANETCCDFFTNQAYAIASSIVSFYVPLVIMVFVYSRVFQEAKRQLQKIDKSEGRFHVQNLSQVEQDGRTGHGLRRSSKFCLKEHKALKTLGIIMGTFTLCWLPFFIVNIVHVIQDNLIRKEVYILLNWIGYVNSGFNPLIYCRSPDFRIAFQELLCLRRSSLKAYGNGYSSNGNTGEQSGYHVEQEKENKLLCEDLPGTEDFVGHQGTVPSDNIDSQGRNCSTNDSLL
Sequence of Botulinum neurotoxin type A (Clostridium botulinum) (P0DPI0 whole entry, looked up): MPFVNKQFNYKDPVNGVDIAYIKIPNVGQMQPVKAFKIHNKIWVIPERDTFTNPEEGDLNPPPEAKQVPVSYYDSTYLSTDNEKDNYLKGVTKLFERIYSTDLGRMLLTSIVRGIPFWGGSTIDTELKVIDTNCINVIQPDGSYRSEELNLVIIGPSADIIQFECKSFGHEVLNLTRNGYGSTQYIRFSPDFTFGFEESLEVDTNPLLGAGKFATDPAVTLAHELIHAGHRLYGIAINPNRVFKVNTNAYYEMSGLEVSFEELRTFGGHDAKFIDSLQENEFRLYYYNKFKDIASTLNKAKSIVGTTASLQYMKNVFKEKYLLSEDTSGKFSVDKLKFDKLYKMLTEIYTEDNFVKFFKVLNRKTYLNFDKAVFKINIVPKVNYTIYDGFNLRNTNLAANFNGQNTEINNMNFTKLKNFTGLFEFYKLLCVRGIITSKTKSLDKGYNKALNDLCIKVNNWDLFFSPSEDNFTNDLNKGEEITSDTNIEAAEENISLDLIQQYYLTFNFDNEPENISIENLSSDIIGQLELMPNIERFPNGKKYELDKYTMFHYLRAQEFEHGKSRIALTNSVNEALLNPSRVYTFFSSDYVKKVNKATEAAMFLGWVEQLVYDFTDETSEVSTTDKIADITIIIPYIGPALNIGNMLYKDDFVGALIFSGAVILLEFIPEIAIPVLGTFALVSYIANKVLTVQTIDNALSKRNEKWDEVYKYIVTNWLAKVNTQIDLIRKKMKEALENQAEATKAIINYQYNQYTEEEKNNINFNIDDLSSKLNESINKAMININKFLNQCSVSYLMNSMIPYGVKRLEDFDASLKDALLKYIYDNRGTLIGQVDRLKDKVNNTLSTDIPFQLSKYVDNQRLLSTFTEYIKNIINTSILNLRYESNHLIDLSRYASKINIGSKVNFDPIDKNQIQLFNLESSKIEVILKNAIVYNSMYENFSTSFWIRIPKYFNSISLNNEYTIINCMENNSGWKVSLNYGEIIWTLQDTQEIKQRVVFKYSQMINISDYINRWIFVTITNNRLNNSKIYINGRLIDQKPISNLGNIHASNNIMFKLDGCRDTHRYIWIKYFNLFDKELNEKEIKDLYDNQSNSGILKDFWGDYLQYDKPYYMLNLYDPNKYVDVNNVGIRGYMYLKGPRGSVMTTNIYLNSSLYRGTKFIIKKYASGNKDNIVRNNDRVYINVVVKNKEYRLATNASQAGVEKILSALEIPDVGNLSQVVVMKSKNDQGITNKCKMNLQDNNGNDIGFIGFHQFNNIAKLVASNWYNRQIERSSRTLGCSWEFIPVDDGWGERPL
Sequence of Lethal factor (Bacillus anthracis) (P15917 whole entry, looked up): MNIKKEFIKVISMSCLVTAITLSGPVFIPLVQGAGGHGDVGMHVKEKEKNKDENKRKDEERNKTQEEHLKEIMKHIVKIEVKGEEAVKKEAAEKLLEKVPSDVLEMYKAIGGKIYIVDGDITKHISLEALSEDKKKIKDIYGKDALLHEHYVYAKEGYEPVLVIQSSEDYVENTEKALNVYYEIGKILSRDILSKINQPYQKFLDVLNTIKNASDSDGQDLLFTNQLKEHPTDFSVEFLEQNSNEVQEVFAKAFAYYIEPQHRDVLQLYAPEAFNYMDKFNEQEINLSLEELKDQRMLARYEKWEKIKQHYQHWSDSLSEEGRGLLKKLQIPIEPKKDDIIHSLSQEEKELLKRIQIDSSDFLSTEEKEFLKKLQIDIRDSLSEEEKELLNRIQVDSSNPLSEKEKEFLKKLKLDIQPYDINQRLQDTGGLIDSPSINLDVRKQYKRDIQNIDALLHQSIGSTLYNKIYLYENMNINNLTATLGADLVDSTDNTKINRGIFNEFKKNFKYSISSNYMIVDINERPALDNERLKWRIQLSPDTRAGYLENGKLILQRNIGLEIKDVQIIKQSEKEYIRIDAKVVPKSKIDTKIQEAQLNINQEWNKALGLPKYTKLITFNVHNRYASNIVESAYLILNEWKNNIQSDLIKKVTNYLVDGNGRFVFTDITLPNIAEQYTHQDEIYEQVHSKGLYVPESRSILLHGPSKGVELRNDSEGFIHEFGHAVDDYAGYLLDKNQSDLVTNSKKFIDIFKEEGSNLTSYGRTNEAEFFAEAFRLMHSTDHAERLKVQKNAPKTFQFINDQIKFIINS
Sequence of Beta-adrenergic receptor kinase 1 (Homo sapiens) (P25098 whole entry, looked up): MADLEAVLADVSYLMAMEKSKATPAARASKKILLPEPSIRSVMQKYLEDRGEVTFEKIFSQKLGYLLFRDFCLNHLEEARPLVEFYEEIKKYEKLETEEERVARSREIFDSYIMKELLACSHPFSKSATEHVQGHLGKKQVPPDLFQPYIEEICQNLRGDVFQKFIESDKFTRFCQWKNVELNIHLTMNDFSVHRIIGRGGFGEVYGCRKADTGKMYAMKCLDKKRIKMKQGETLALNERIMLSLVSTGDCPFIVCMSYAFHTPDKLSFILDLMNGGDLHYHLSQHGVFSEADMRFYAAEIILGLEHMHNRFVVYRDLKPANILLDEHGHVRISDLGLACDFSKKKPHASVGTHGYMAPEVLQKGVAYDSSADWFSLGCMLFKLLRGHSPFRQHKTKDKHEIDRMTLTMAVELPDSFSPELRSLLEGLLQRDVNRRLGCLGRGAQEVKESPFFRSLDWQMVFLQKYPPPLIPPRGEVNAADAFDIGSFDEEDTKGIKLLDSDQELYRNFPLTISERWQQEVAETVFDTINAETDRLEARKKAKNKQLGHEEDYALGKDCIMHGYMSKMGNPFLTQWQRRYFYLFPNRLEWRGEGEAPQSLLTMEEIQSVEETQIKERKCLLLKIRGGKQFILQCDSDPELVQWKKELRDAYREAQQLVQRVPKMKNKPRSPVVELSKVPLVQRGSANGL

`CCCC(C)(COC(N)=O)COC(=O)NC(C)C` (stereo not drawn): in test [1], the double positive events is 64.3%. In addition, the vesicle binding response in test [1] was 111% (inactive). Further, the inhibition was 23.6% (inactive) in test [2]; -2.17% (inactive) in test [6]; 0.5% (inactive) in test [9]; 1.4% (inactive) in test [10]; 6.3% (inactive) in [11]; 6% (inactive) in test [13]. The superoxide response (% of plate) in [3] was 94.5% (inactive). In test [4], the aptamer binding inhibition was 6% (inactive). The response is -23.9% (inactive) in test [5] and 9.22% (inactive) in [7]. Moreover, the binding (% of control) in [8] is 101% (inactive). The efflux inhibition (fraction of control) in test [12] is -0.13 (inactive). Further, the differentiation response in test [14] is 44.3% (inactive).

Consider `NCCc1ccc(O)cc1`, for which the double positive events in test [1] is 60%. For the same compound, the vesicle binding response in test [1] is 185% (inactive). Further, the inhibition is -2.82% (inactive) in [2]; 5.64% (inactive) in test [6]; 5.4% (inactive) in test [9]; 0.3% (inactive) in [10]; -8.1% (inactive) in test [11]; -2% (inactive) in [13]. For the same compound, the superoxide response (% of plate) in test [3] was 94.8% (inactive). Also, the aptamer binding inhibition in test [4] is 2% (inactive). Further, the response is -14.8% (inactive) in test [5] and 5.09% (inactive) in [7]. Further, the binding (% of control) in [8] is 107% (inactive). Moreover, the efflux inhibition (fraction of control) in test [12] was -0.09 (inactive). The differentiation response in test [14] is -11.9% (inactive).

For `O=C1/C(=C\c2ccc(Cl)c(Cl)c2)N2CCC1CC2`, the GFP response vs DMSO is 102% (inactive) in test [15], 101% in test [15] (setting [18]) and 99.1% in test [15] (setting [19]). Further, the results for the GFP response relative to DMSO in [16], in test [16] (setting [20]) and in test [16] (setting [21]) were 124% (inactive), 119% and 130%, respectively. For the same compound, the values for the GFP response, % of DMSO in test [17], in test [17] (setting [18]) and in test [17] (setting [19]) were 100% (inactive), 101% and 96.8%, respectively.

As to `CC(=O)Nc1cc([As](=O)(O)O)ccc1O`, in [1], the double positive events stood at 62.8%. For the same compound, the vesicle binding response in [1] was 170% (inactive). The inhibition in test [2] is 0.59% (inactive); in [6], -6.36% (inactive); in [9], 1% (inactive); in test [10], -1.3% (inactive); in test [11] it was 5.5% (inactive); in test [13], 6% (inactive). In addition, the superoxide response (% of plate) in test [3] was 92.8% (inactive). The aptamer binding inhibition in [4] was 0% (inactive). Further, the response is -23.7% (inactive) in [5] and 1.26% (inactive) in [7]. In addition, the binding (% of control) in test [8] is 101% (inactive). The efflux inhibition (fraction of control) in test [12] was 0 (inactive). Moreover, in [14], the differentiation response was -0.06% (inactive).

Take `CN1C(=O)C(=Cc2ccc(Sc3ccccc3)o2)C(=O)N(C)C1=S`: the GFP response vs DMSO in test [15] is 98.2% (inactive); in test [15] (setting [18]) it was 94.4%; in [15] (setting [19]), 91.3%. In addition, the GFP response relative to DMSO in [16] is 126% (inactive); in test [16] (setting [20]), 114%; in test [16] (setting [21]), 130%. Further, the values for the GFP response, % of DMSO in test [17], in test [17] (setting [18]) and in test [17] (setting [19]) were 99.3% (inactive), 117% and 84%, respectively.

`CC/C(=C\C=C\[C@@H]1C=C[C@@H]2CCC[C@H]2[C@@H]1C(=O)c1ccc[nH]1)[C@@H]1O[C@@H]([C@@H](C)C(=O)O)CC[C@@H]1C`: the double positive events in test [1] came to 60.2%. Moreover, the vesicle binding response in [1] was 275% (inactive). The inhibition was -7.08% (inactive) in test [2]; 0.83% (inactive) in test [6]; 1.9% (inactive) in test [9]; 0.5% (inactive) in [10]; -4.4% (inactive) in test [11]; -1% (inactive) in test [13]. Besides, the superoxide response (% of plate) in test [3] is 94% (inactive). The aptamer binding inhibition in [4] was 2% (inactive). Moreover, the response in test [5] was 9.7% (inactive); in test [7], -0.4% (inactive). Moreover, the binding (% of control) in test [8] was 107% (inactive). Further, the efflux inhibition (fraction of control) in test [12] is 0 (inactive). Also, the differentiation response in test [14] is -4% (inactive).

Broadly, the inhibition is the drop in the measured response relative to a control, in per cent.

Source of the values: PubChem BioAssay.
